Bioassay records from PubChem BioAssay.
GLA inh pH 4.5: inhibitors of human alpha-galactosidase A at pH 4.5 | P06280 | purified enzyme, 4-MU-alpha-Gal fluorescence, pH 4.5 | activity change, negative = inhibition, % at 105 µM | 230,000 tested, under 10 active | AID 1467
Target sequence (P06280 whole entry, looked up): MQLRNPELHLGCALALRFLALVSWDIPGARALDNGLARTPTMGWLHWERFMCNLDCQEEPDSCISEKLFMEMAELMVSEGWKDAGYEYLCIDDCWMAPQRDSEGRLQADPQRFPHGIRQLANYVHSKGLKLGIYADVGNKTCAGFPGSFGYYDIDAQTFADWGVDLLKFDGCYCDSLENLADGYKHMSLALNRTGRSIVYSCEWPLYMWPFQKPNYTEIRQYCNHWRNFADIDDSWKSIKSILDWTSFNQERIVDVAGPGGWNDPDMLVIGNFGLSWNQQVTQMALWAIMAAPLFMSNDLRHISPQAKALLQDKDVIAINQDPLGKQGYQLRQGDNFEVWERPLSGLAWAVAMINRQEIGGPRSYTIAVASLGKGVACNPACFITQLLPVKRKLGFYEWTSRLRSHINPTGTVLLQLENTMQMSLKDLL
aGlu spleen mod: inhibitors or activators of human alpha-glucosidase in spleen homogenate | AID 2112 | human spleen homogenate, 4-MU-alpha-glucoside fluorescence | Potency, µM (series often up to 79.9 µM), actives largely listed as inhibitors | hit rate 0.006% among 240,000 | P10253
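Compounds were titrated against alpha-glucosidase in spleen homogenate at pH 5.0, with 1 mM 4-methylumbelliferyl substrate for 40 min at 37 C. Reactions were quenched with pH 10 NaOH/glycine and fluorescence measured.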
GAA glycogen: GAA glycogen-cleavage inhibition or activation; P10253; recombinant GAA, glycogen substrate, Amplex Red glucose oxidase fluorescence; Potency, µM (doses to about 76.4 µM), hits mostly inhibitors; hit rate 0.38% among 300,000;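 also: the screen sought inhibitors and activators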
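Recombinant human enzyme (4 nM); glycogen substrate; 37 C, 40 min, pH 5.0. Readout: coupled glucose oxidase/Amplex Red fluorescence.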
aGal spleen mod: alpha-galactosidase A (human) modulation; P06280; human spleen homogenate, 4MU-alpha-Gal fluorescence, 40 min; Potency, µM (series often up to 80 µM), hits mostly inhibitors; hit rate 0.008% among 240,000; AID 2107
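Spleen homogenate 1 ug + cpd (titration) + 4-MU-alpha-D-galactopyranoside 1 mM; 37C 40 min; 50 mM citrate/phosphate pH 5.0, 0.01% Tween-20; stop pH 10; fluorescence 365/440; AC50 via Hill.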
GAA inhib: blocks human lysosomal alpha-glucosidase | hit rate 0.005% among 200,000 | AID 1466 | Potency, µM (doses to about 76.9 µM), actives largely listed as inhibitors | P10253 | purified human GAA, 4-MU-alpha-glucoside fluorescence
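Human enzyme at 4 nM with 400 uM 4-methylumbelliferyl-alpha-D-pyranoside, citrate/phosphate buffer pH 5.0, 0.005% Tween-20, 20 min at room temperature. Compounds up to 77 uM. 4-MU fluorescence (Ex 365/Em 440) read after NaOH/glycine stop; AC50 from Hill fit.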
A number is an active result; n = inactive; u = inconclusive; x = no result shown; [ ] = remark or other dose. This is one part of a sample in which hits are shown more often than they occur. Calls follow the shape of the dose curve; as a rule, active = well fitted curve in the direction sought with a large enough effect; inconclusive = small, poorly fitted or top-dose-only effect, or another doubt; inactive = no such curve, though single readings can be large; an effect the other way counts as inactive or inconclusive.

SMILES	GLA inh pH 4.5	aGlu spleen mod	GAA glycogen	aGal spleen mod	GAA inhib
Cc1cccc(C)c1NC(=O)CSCC(=O)c1ccc(O)c(O)c1	n	n	11µM	n	n
Cc1cccc(NS(=O)(=O)c2ccc(C(=O)N3CCN(c4ccccc4O)CC3)cc2)c1C	x	x	4.5µM	x	x
Cc1cc(C)c2c(-n3cccc3)c(C(=O)NCC(C)c3ccccc3)sc2n1 (centres undefined)	x	x	n	x	x
O=C(NNC(=O)c1ccccc1F)C1=NN(c2ccccc2)C(=O)CC1	x	x	50.1µM	x	x
COc1ccc(-c2nc3c(c4c2C[C@H](c2ccccc2)OC4)CN(C(=O)NCCc2c[nH]c4ccccc24)CC3)c(C)c1	n	n[17.4 µM]	x	n[17.5 µM]	x
COc1ccc(/C=N/Nc2cc(C)nc(N3CCOCC3)n2)c(OC)c1	n	n	n	n	x
N#C/C(=C\c1ccc(O)c(O)c1)C(=O)N1CCCC1	n	n	2.8µM	n	n
Cc1cccnc1Nc1nc(-c2ccc(O)c(O)c2)cs1	n	n	7.1µM	n	u
CC(C)C[C@H](NC(=O)[C@H](Cc1ccccc1)C[C@@H](O)[C@H](Cc1ccccc1)NC(=O)OC(C)(C)C)C(=O)N[C@@H](Cc1ccccc1)C(N)=O	x	n	x	n	x
Cc1cc(-c2ccccc2)nc2[nH]n(-c3ccccc3)c(=O)c12	n	n	35.5µM	n	n
Cc1[nH]n(-c2ccc(C(=O)O)cc2)c(=O)c1CCO	n	x	u	n	n
OCC1=C[C@@H](O)[C@@H]2C=CO[C@@H](OC3O[C@H](CO)[C@@H](O)[C@H](O)[C@H]3O)[C@H]12 (some centres undefined)	x	n	x	n	x
N#C/C(=C\c1ccc(O)c(O)c1)S(=O)(=O)c1ccccc1	n	n	7.1µM	n	n
COc1cc(SC)ccc1C(=O)N1CCN(c2ccccc2)CC1	n	n	n	n	n
COc1cccc(-n2cc(C(=O)NCc3ccccc3OC)c3ccccc3c2=O)c1	x	x	40µM	x	x
O=C(NNc1cccc(Cl)n1)c1c(Cl)cccc1Cl	n	n	8.9µM	n	n
C(=N\Nc1nc2ccccc2[nH]1)/c1c[nH]c2ccccc12	n	n	22µM	n	n
CC[C@H](C)[C@H](NC(=O)[C@H](Cc1ccc(O)cc1)NC(=O)[C@H](Cc1cnc[nH]1)NC(=O)[C@H](CCCNC(=N)N)NC(=O)[C@H](CC(C)C)NC(=O)[C@H](C)NC(=O)[C@H](CO)NC(=O)[C@H](Cc1ccc(O)cc1)NC(=O)[C@H](Cc1ccc(O)cc1)NC(=O)[C@H](CCCNC(=N)N)NC(=O)[C@H](C)NC(=O)[C@H](CCSC)NC(=O)[C@H](CC(=O)O)NC(=O)[C@H](CCC(=O)O)NC(=O)[C@H](C)NC(=O)[C@@H]1CCCN1C(=O)[C@H](C)NC(=O)[C@H](CC(=O)O)NC(=O)[C@H](CCC(=O)O)NC(=O)CNC(=O)[C@@H]1CCCN1C(=O)[C@H](CC(N)=O)NC(=O)[C@H](CC(=O)O)NC(=O)[C@@H]1CCCN1C(=O)[C@H](CCCCN)NC(=O)[C@H](CO)NC(=O)[C@@H]1CCCN1C(=O)[C@@H](N)Cc1ccc(O)cc1)C(=O)N[C@@H](CC(N)=O)C(=O)N[C@@H](CC(C)C)C(=O)N[C@@H](CC(C)C)C(=O)N[C@H](C(=O)N[C@@H](CCCNC(=N)N)C(=O)N1CCC[C@H]1C(=O)N[C@@H](CCCNC(=N)N)C(=O)N[C@@H](Cc1ccc(O)cc1)C(N)=O)[C@@H](C)O	x	n	x	n	x
OC1(c2ccc(Cl)c(C(F)(F)F)c2)CCN(CCCC(c2ccc(F)cc2)c2ccc(F)cc2)CC1	x	n	x	n	x
COc1ccc(OC2C=CC(C#Cc3ccc(Br)cc3)OC2CO)c(C(C)(C)C)c1 (centres undefined)	x	n[17.4 µM]	x	n[17.5 µM]	x
Cc1c(Cl)cccc1N1C(=O)CC(N(O)c2ccccc2)C1=O (centres undefined)	n	n	20µM	n	n
Cc1cc(C)nc(NNC2=CC(=[N+]3CCCC3)CCC2)n1	n	n	2.24µM	n	n
CC(=O)N1CCN(c2ccc(NCc3ccc(C)cc3)cc2)CC1	n	n	20µM	n	n
COc1cccc(-c2nnc3n2N=C(c2c(OC)cccc2OC)CS3)c1OC	x	n	x	n	x
COc1ccc(NC(=S)NNC(=S)Nc2cccc(C(F)(F)F)c2)cc1	n	n	4.47µM	n	n
SMILES	GLA inh pH 4.5	aGlu spleen mod	GAA glycogen	aGal spleen mod	GAA inhib
OC1c2ccccc2N=C2CCCN21 (centres undefined)	x	n	x	n	x
O=C(O)C1OC(Oc2cc3oc(-c4ccccc4)cc(=O)c3c(O)c2O)C(O)C(O)C1O (centres undefined)	n	n	6.3µM	n	n[15.4 µM]
Cc1cccc2cc(-c3nc4c(C)cccn4c3NCc3ccco3)c(=O)[nH]c12	n	n	n	n	n
COc1ccc(O)c(-c2cc(-c3cccs3)[nH]n2)c1	n	n	40µM	n	n
C=C(C)/C=N/NC(=S)Nc1ccc(S(=O)(=O)N2CCOCC2)cc1	n	n	25µM	n	x
COc1cccc(NC(=O)Nc2cccc(C(=O)O)c2)c1	n	n	n	n	n
Cn1ncc(N)c1C(=O)Nc1cccc(C(F)(F)F)c1	n	n	n	n	n
O=C1Cc2cc(S(=O)(=O)N3CCN(c4ccc(C(F)(F)F)cc4)CC3)ccc2N1	x	x	n	x	x
CCOC(=O)C1OC1C(=O)N[C@@H](CC(C)C)C(=O)NCCC(C)C (some centres undefined)	x	n	x	n	x
COc1ccc(NCc2nnc(SCC(=O)c3ccc(OC)cc3)n2C)cc1	n	n	12µM	n	n
COc1cc(CCC(O)CC(=O)CCc2ccccc2)ccc1O (centres undefined)	n	n	25µM	n	x
CCCC[C@@H](C)/C=C(C)/C=C(\C)C(=O)NC1=C[C@@](O)(/C=C/C=C/C=C/C(=O)NC2=C(O)CCC2=O)[C@@H]2O[C@@H]2C1=O	x	n	x	n	x
Cc1ccc2nc(-c3ccncc3)c(NC3CCCC3)n2c1	n	n	u	n	n
CCCCCCCCCCCCCCOS(=O)(=O)O	x	n	x	n	x
Cc1ccc(C(C(=O)NC(C)(C)C)N(Cc2ccco2)C(=O)Cn2nnc(-c3cccs3)n2)cc1 (centres undefined)	n	n	n	n	n
COc1ccc(S(=O)(=O)NNC(=O)c2cc3cc4ccccc4nc3s2)cc1	n	n	12µM	n	u
CSCC[C@H](N)C(=O)N[C@@H](C)C(=O)NCC(=O)N[C@@H](CCCN=C(N)N)C(=O)N[C@@H](CO)C(=O)NCC(=O)N[C@@H](CC(=O)O)C(=O)N[C@@H](CO)C(=O)N[C@@H](CC(=O)O)C(=O)N[C@@H](CCC(=O)O)C(=O)N[C@@H](CC(=O)O)C(=O)N[C@@H](CC(C)C)C(=O)N[C@@H](CC(C)C)C(=O)N[C@@H](CCCCN)C(=O)N[C@@H](C)C(=O)N[C@H](C(=O)O)C(C)C	x	n	x	n	x
Cc1cc(N/N=C/c2ccc(O)cc2O)nc(N2CCOCC2)n1	n	n	16µM	n	n
COC(=O)[C@@H](N)Cc1ccc(O)c(O)c1	n	n	x	n	x
